SMILES strings stand for the structures. Where “and” joins values, the source holds several entries; their conditions need not be identical. Identical values can stand only once. In all, about 360,000 compounds went through this assay and about 7,300 (2%) were called active. This is one part of a sample in which actives are shown more often than they occur. No stated cut-off is given here; in the data, active means inhibition above about 50%; inactive means the rest.

This test can be described thus: blockers of TWEAK-induced Fn14 reporter activity – luciferase reporter cells, uHTS, primary screen (AID 1159606). The following applies: TWEAK-stimulated Fn14 reporter cells, luciferase luminescence, 8 h; at 10 µM; hits give high values.
With `Cc1ccccc1-n1nnc2c(=O)oc3ccccc3c21`, the inhibition is -3.42% (inactive).

For the molecule `NC(N)=Nc1nc(-c2ccccc2)c2cc(Cl)ccc2n1`, the inhibition was -9.76% (inactive).

`Cn1c(=O)oc2cc(S(=O)(=O)N3CCC(C(=O)Nc4ccc(OC(F)(F)F)cc4)CC3)ccc21`: the inhibition is -4.22% (inactive).

As to `COc1ccccc1Cc1c(-c2ccc(Cl)cc2)nc2c3ccccc3ccn12`, the inhibition is -9.82% (inactive).

On to `Fc1ccc2nc(-c3ccccc3)nc(SCc3nnc(-c4ccccc4)o3)c2c1`, for which the inhibition is 1.42% (inactive).

Take `CN1c2ccc([N+](=O)[O-])cc2C(C)(C)C12C=Cc1cc(C(=O)O)ccc1O2` (stereo not given): the inhibition is 0.62% (inactive).

As for `COc1ccc(N(C)C(=O)CCS(=O)(=O)c2cccc3nsnc23)cc1`, the inhibition is 36.5% (inactive).

With `CC(C)(C)NC(=O)Cn1cnc([N+](=O)[O-])n1`, the inhibition is 18.3% (inactive).

As for `Cc1ccc(S(=O)(=O)CCC(=O)OCC(=O)N(C)Cc2ccccc2)cc1`, the inhibition is 4.76% (inactive).

Take `O=C(NCc1ccccc1)C1c2ccccc2OCC(=O)N1CCCN1CCOCC1` (stereo not given): the inhibition was -1.12% (inactive).

On to `O=C(NCCC1=CCCCC1)c1ccc(Cl)c([N+](=O)[O-])c1`, for which the inhibition was -14.2% (inactive).

Turning to `O=C(N/N=C/c1cc([N+](=O)[O-])ccc1O)/C(=C\c1cccs1)NC(=O)c1ccccc1`, the inhibition is 5.24% (inactive).

As to `CCC1(CC)NC(=O)N(CC(=O)OCC(=O)c2cc(C)c(C)cc2C)C1=O`, the inhibition was -7.64% (inactive).

For the molecule `COc1ccc(/C=N/Nc2ccccc2C(=O)O)cc1`, the inhibition was 57% (active).

`COc1ccccc1-n1c(SCC(=O)Nc2cccc(C(=O)O)c2)nnc1-c1ccccc1O`: the inhibition was 8.74% (inactive).

Take `CCCOc1ccccc1-c1nc(SCCC(=O)O)n[nH]1`: the inhibition is -9.1% (inactive).

For the molecule `COc1ccc(S(=O)(=O)Nc2ccc3oc(C)c(C(C)=O)c3c2)cc1`, the inhibition was 54.4% (active).

For `COCCCn1cc(CN2CC(N(C)C)CS2(=O)=O)nn1` (stereo not given), the inhibition is 20.9% (inactive).

Take `COc1cc2nnn(-c3ccncc3)c2cc1OC`: the inhibition is 1.57% (inactive).

With `COc1ccccc1CN1CCNC(=O)C1CC(=O)N(C)CC1CCOCC1` (stereo not given), the inhibition is 1.59% (inactive).

In the case of `CC(=O)Nc1ccc(S(=O)(=O)Nc2nc3n(n2)C(c2ccccc2)CC(=O)N3)cc1` (stereo not given), the inhibition is -1.82% (inactive).

For `COc1cccc(-c2ccc(SCC(=O)N3CCN(c4ccccc4)CC3)nn2)c1`, the inhibition was -23.8% (inactive).

As for `CCN1CCC(O)(/C=C/c2ccc(C)cc2)C(C(=O)/C=C/c2ccc(C)cc2)C1` (stereo not given), the inhibition was 88.3% (active).

Take `O=C(N/N=C/c1cc(Br)c(O)c([N+](=O)[O-])c1)C(O)(c1ccccc1)c1ccccc1`: the inhibition was -0.77% (inactive).

For the molecule `CO/N=C(\C(=O)N[C@@H]1C(=O)N2C(C(=O)O)=C(COC(C)=O)CS[C@H]12)c1csc(N)n1` (stereo in doubt), the inhibition was 15% (inactive) and 5.82% (inactive) and -5.11% (inactive).

Regarding `N#CC1=C(N)OC2=C(C(=O)CCC2)C1C1CC=CCC1` (stereo not given), the inhibition is 24.8% (inactive).

With `O=C(Nc1cccc(S(=O)(=O)Nc2ccc(Cl)cc2)c1)c1ccc2c(c1)OCCO2`, the inhibition is 78.2% (active).

Consider `CC(=O)c1ccc(NC(=O)C(C)N(C)CC(=O)Nc2ccccc2Cl)cc1` (stereo not given), for which the inhibition was -3.04% (inactive).

`O=C(NNc1ccccc1Cl)C(O)(c1cccc(C(F)(F)F)c1)c1cccc(C(F)(F)F)c1`: the inhibition is 74.5% (active).

With `Cc1nnsc1C(=O)Nc1cccc(Cl)c1C`, the inhibition is -11.4% (inactive).

Consider `FC(F)(F)c1cc(C(F)(F)F)c2ccc(N3CCN(c4ccccc4)CC3)nc2n1`, for which the inhibition was -12.2% (inactive).

For the molecule `C=CCn1c(SCC(=O)NC(=O)Cc2ccccc2)nc2ccccc2c1=O`, the inhibition was 14% (inactive).

As for `Cc1noc(C)c1COC(=O)Cn1c(C)nc2ccccc21`, the inhibition is -13% (inactive).

In the case of `Cc1oc2c(C)c3oc(=O)c(CC(=O)N[C@@H](CC(C)C)C(=O)N[C@@H](Cc4ccccc4)C(=O)O)c(C)c3cc2c1C`, the inhibition is -9.29% (inactive).

Consider `Cc1ccc(-c2nnn(CC(=O)N(Cc3ccco3)C(C(=O)NC(C)(C)C)c3ccncc3)n2)o1` (stereo not given), for which the inhibition is -9.3% (inactive).

As for `Cc1ccc(-c2nc3ccc(Br)cn3c2Cc2ccccc2C(F)(F)F)cc1`, the inhibition was 5.76% (inactive).

As to `CN1CCN(C(=O)CCc2ncc(C(F)(F)F)cc2Cl)CC1`, the inhibition is -4.72% (inactive).

As for `COc1cc(N2C(=O)c3ccccc3C2=O)c(Cl)cc1C(=O)OCC(=O)N1CCOCC1`, the inhibition was 16.7% (inactive).

Consider `O=C(OCC(=O)N1CCCCCC1)c1ccc(Br)c(S(=O)(=O)N2CCOCC2)c1`, for which the inhibition is -3.85% (inactive).

In the case of `COc1ccc(-c2cc3nc(NCCOc4ccccc4)ccn3n2)cc1`, the inhibition is 5.16% (inactive).

On to `COc1ccc(NC(=O)C2C3CCC(O3)C2C(=O)O)cc1OC` (stereo not given), for which the inhibition is 2.27% (inactive).

For `CN(C)CCn1c2c(c(SCC(=O)Nc3ccccc3C(F)(F)F)nc1=O)CCCC2`, the inhibition is -2.47% (inactive).

Take `Cc1ccc(CN2CCCOCCS2(=O)=O)cc1`: the inhibition was -9.75% (inactive).

With `Cc1cccc(-n2c(=O)c3c(C)c(C)sc3n(CC(N)=O)c2=O)c1`, the inhibition is 21.1% (inactive).

Turning to `CCN(CC)C(=O)CC1(c2ccccc2OC)CCOC(C(C)C)C1` (stereo not given), the inhibition is -4.31% (inactive).

For the molecule `CC(=O)NC(C(=O)NCC(N)=O)C(C)C` (stereo not given), the inhibition is -1.22% (inactive).

In the case of `COc1ccc(OC)c(C(=O)NC2CCCc3c2cnn3-c2cc(C)cc(C)c2)c1` (stereo not given), the inhibition is -50.2% (inactive).

As to `CCOC(=O)[C@]12CCCC=C1N(Cc1cccc3ccccc13)C(=O)[C@H](CC(=O)NCC13CC4CC(CC(C4)C1)C3)C2`, the inhibition was 25.4% (inactive).

With `O=C(O)C(F)(F)C(NCc1ccccc1)c1ccccc1` (stereo not given), the inhibition was -8.01% (inactive).

Regarding `O=C(/C=C/c1ccc(Cl)c([N+](=O)[O-])c1)c1ccc(O)cc1`, the inhibition is 84.1% (active).

With `CCCCCC(=O)Nc1ccc(-c2cn3cccnc3n2)cc1`, the inhibition is -20.2% (inactive).

For the molecule `CCCCN(CC)C(=O)C1CCCN(S(=O)(=O)c2cccc3nsnc23)C1` (stereo not given), the inhibition is -6.36% (inactive).

Turning to `COCc1nnc(NC(=O)c2ccc3c(c2)OCO3)s1`, the inhibition is 14.7% (inactive).

Consider `CC(C)=C(NC(=O)c1ccco1)C(=O)NCCc1nc2ccccc2[nH]1`, for which the inhibition was 83.7% (active).

As for `CSc1nc(-c2ccco2)nn1C(=O)c1ccccc1Cl`, the inhibition was 51% (active).

For the molecule `Oc1cccc2ccc(/C=C/c3ccc(Br)s3)nc12`, the inhibition is 57.6% (active).

Take `COc1cccc2c1C(=O)c1c(O)c3c(c(O)c1C2=O)CC(O)(C(C)=NNC(=O)c1ccc(Cl)c(Cl)c1)CC3OC1CC(N)C(O)C(C)O1` (stereo not given): the inhibition is 100% (active).

For `COc1ccc(-c2nc(-c3ccccc3)no2)c(OC)c1`, the inhibition is 96.2% (active).

Regarding `COc1ccc(N2CC(C(=O)N[C@@H](C)C(=O)N3CCCCC3)CC2=O)cc1` (stereo not given in full), the inhibition was -3.79% (inactive).

`CCOC(=O)c1c(NC(=O)CSc2nccc(=O)[nH]2)sc(C)c1C`: the inhibition is -3.68% (inactive).

Take `COc1cc(C(=O)NCc2nnc(SCC(=O)c3ccc(Cl)cc3)o2)cc(OC)c1OC`: the inhibition is -10.8% (inactive).

`COc1ccc(-c2cc(C(=O)N(C)Cc3ccc(OC)c(OC)c3OC)c3ccccc3n2)cc1OC`: the inhibition was 19.7% (inactive).

Regarding `O=C1OC(/C=C/c2ccccc2)=NC/1=C/c1ccco1`, the inhibition is 51% (active).

For `Cc1cccc(/C(N)=N/OC(=O)c2ccccc2Cl)c1`, the inhibition is 31.2% (inactive).

Turning to `CC1(C)Oc2ccc3ccc(=O)oc3c2/C(=C/NCCO)C1=O`, the inhibition is 4.08% (inactive).

Consider `C/C(=N/NC(=O)c1ccncc1)c1ccc2c(c1)OCO2`, for which the inhibition was 11.5% (inactive).

Take `COC(=O)c1ccc2nc(-c3ccc(F)cc3)c(Cc3ccc(C)cc3)n2c1`: the inhibition is -0.5% (inactive).

For `CC1(C)C2CCC1(C)C(OC(=O)c1ccc(O)cc1)C2` (stereo not given), the inhibition was 16.2% (inactive).

With `C=CCOc1ccc(/C=C2\SC(=S)N(CCC(=O)O)C2=O)cc1`, the inhibition is 90% (active).

Turning to `CCOC(=O)c1c(C)[nH]c(C)c1S(=O)(=O)NCCCc1ccco1`, the inhibition is -7.27% (inactive).

On to `Cc1ccc(C)c(S(=O)(=O)N(C)c2ccc(OC(=O)C3CCN(C(=O)c4ccc(F)cc4)CC3)cc2)c1`, for which the inhibition is -10.5% (inactive).

`CC1=NNC(=O)C1Cc1c(Cl)cccc1Cl` (stereo not given): the inhibition is 4.96% (inactive).

In the case of `Cc1cc(C)nc(S/C=C/C(=O)c2ccccc2)n1`, the inhibition is 93.2% (active).

On to `CC1(C)Cc2ccccc2/C(=C/C(=O)c2ccccc2)N1`, for which the inhibition was -22.4% (inactive).

In the case of `O=[N+]([O-])c1cc2ccccc2nc1-c1ccccc1`, the inhibition is -7.41% (inactive).

Regarding `COc1cc2c(C(=O)N3CCN(C)CC3)c(CSc3ccccc3)n(C)c2cc1Br`, the inhibition was 0.16% (inactive).

For `O=C(NC1CCCC1)C1c2ccccc2OCC(=O)N1CC(F)(F)F` (stereo not given), the inhibition is 1.42% (inactive).

As to `O=C(Nc1ccccn1)C1CCN(S(=O)(=O)c2ccccc2)CC1`, the inhibition is -18.5% (inactive).

As to `O=C(c1c(Cl)cccc1Cl)N1CCN(c2cccc3[nH]ccc23)CC1`, the inhibition is -30.3% (inactive).

With `O=C(NNC(=O)c1cccc(S(=O)(=O)Nc2ccc(Cl)cc2)c1)c1ccc(=O)[nH]c1`, the inhibition is 12.3% (inactive).

`O=c1c2ccccc2ncn1/N=C/c1ccccc1`: the inhibition is 62.7% (active).

Take `CC(Oc1ccc(Cl)cc1)c1ccnn1S(C)(=O)=O` (stereo not given): the inhibition is 8.92% (inactive).

Take `O=c1oc2ccccc2cc1-c1csc(Nc2ccc(O)cc2)n1`: the inhibition is 82.7% (active).

As for `O=C(CCCl)Nc1ccc(S(=O)(=O)NCc2ccco2)cc1`, the inhibition was 13% (inactive).

In the case of `Cc1cccc(N2CCN(C(=O)CCS(=O)(=O)c3ccc4c(c3)NC(=O)C(C)S4)CC2)c1C` (stereo not given), the inhibition was 50.6% (active).
